In the library only some 7.3% were active in any assay of this set; here they are far more common.
Rab9 prom act: qHTS Assay for Rab9 Promoter Activators; Potency, µM (series often up to 9.22 µM), without a hit: at the highest dose activation, negative = inhibition, usual class: activators; AID 485297, 2010; Huh7 Rab9 promoter-luciferase reporter, luminescence, 24 h; 320,000 compounds, 2.8% hits; note: % of control where 0% means no effect; nearly all actives have a fitted effect of over 60% in size
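Luciferase signal after 10 min detection reagent at ambient indicates Rab9 promoter upregulation; stably transfected Huh7 cells were treated 24 h with compound in DMSO at 37 °C, 5% CO2.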
SMN2 splice up: qHTS Assay for Enhancers of SMN2 Splice Variant Expression; 210,000 compounds, 2.8% hits; Potency, µM (series often up to 46.1 µM), for inactives: at the highest dose activity change, positive = activation, hits mostly activators; HEK293 SMN2-luciferase splicing reporter, luminescence, 30-36 h; note: % of control where 0% means no effect; nearly all actives have a fitted effect of over 55% in size
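HEK293 cells carry an SMN2 minigene-luciferase reporter in which exon 7 inclusion puts luciferase in frame. Cells were seeded at 2000 cells/well, attached for 10-12 hours, then exposed to compounds for 30-36 hours at 37C before ONE-Glo luminescence.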
uPA surface inh: qHTS for Inhibitors of Cell Surface uPA Generation; cell surface uPA generation assay, qHTS; Potency, µM (highest dose often 38.3 µM), without a hit: at the highest dose activity change, negative = inhibition, hits mostly inhibitors; 330,000 compounds, 0.31% hits; AID 540303, 2011; active = well fitted inhibition curve with a large enough effect; inconclusive = small, poorly fitted or top-dose-only effect; inactive = no such curve, though single readings can be large or run the other way; tested in mouse RAW 264.7 cells; note: % is set by controls: 0 for no effect and ±100 for the full control effect; nearly all actives have a fitted effect of over 55% in size
NPC1 promoter act: qHTS Assay for NPC1 Promoter Activators; Huh7 NPC1 promoter luciferase reporter, 24 h; Potency, µM (highest dose often 9.22 µM), for inactives: at the highest dose activation, hits mostly activators; 320,000 compounds, 2.4% hits; note: % of control where 0% means no effect; nearly all actives have a fitted effect of over 60% in size
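Luminescence from an NPC1 promoter-driven luciferase reporter in stably transfected Huh7 cells was measured after 24 h compound treatment at 37 °C, followed by 10 min ambient incubation with luciferase detection reagent.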
FLuc counter: qHTS profiling assay for firefly luciferase inhibitor/activator using purifed enzyme and Km concentrations of substrates (counterscreen for miR-21 project) | purified FLuc, Km substrates, luminescence inhibition | AID 588342, 2011 | Potency, µM (doses to about 57.5 µM), without a hit: top-dose activity change, negative = inhibition, actives largely listed as inhibitors | Luciferin 4-monooxygenase (Photinus pyralis), P08659 | 360,000 compounds, 6.9% hits;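 note: plate controls were vehicle for no effect and reference inhibitor for full effect; nearly all actives have a fitted effect of over 55% in size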
Target sequence (P08659 whole entry, looked up): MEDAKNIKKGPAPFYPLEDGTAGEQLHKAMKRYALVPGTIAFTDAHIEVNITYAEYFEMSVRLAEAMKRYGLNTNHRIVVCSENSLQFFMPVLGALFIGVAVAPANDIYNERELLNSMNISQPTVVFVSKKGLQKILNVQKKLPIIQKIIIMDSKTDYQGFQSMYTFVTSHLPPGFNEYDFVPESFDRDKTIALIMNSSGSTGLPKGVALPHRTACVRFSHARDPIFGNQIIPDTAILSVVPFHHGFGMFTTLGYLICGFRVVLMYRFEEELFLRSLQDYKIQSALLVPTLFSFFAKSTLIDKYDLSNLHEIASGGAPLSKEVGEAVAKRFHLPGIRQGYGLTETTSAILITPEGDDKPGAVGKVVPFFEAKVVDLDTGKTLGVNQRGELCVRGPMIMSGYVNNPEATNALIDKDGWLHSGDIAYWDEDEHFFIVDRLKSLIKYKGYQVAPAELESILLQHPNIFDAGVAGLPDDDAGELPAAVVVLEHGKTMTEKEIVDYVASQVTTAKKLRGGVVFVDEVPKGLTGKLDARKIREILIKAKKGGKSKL
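Biochemical qHTS of compounds, final roughly 60 µM downward over six points, against 10 nM purified firefly luciferase using Km concentrations of substrates (10 uM D-luciferin, 10 uM ATP) in Tris acetate pH 7.5 buffer; luminescence output.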
ELG1 genotox: qHTS screen for small molecules that induce genotoxicity in human embryonic kidney (HEK293T) cells expressing luciferase-tagged ELG1 | Potency, µM (highest dose often 46 µM), without a hit: at the highest dose activity change, positive = activation, actives largely listed as activators | HEK293T ELG1-luciferase reporter, luminescence, 16 h | 330,000 compounds, 1.3% hits | AID 504466, 2011; note: % of control where 0% means no effect; nearly all actives have a fitted effect of over 60% in size
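After overnight (16 hr) compound treatment at 37 °C, ELG1-luciferase HEK293T cells were lysed with ONE-Glo; luminescence quantified 30 min later at room temperature.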
Numbers without * were called inactive; ? = inconclusive; . = no result shown; [ ] = another dose, or the depositor's remark. Unless noted, calls come from the whole dose curve; as a rule, active = well fitted curve in the direction sought with a large enough effect; inconclusive = small, poorly fitted or top-dose-only effect, or another doubt; inactive = no such curve, though single readings can be large; an effect the other way counts as inactive or inconclusive. Potency is the fitted concentration of half-maximal effect.

SMILES	Rab9 prom act	SMN2 splice up	uPA surface inh	NPC1 promoter act	FLuc counter	ELG1 genotox
COc1cccc2cc(-c3ccnc(=S)[nH]3)oc12	4.3%	11.2µM*	.	4.5%	-18.5%	3.4%
O=C(COc1ccc(Cl)cc1)Nc1ccc(CN2CCOCC2)cc1	-13.5%	.	16.6%	-0.7%	.	-1.0%
CC1Cc2ccccc2N1C(=O)CSc1ncc(-c2ccc(F)cc2)n1C (stereo not drawn)	1.12µM*	12.6µM*	1.9%	3.55µM*	1.9µM*	?
CC(=O)c1sc(NC(=O)C=C(C)C)nc1C	28.3%	20µM*	-4.9%	18.7%	?	18.4µM*
Cc1cc(=O)n(Cc2ccccc2Cl)c2c1c(C)nn2-c1ccccc1	.	.	.	.	-1.2%	.
CCN1C[C@@H]2[C@@H]3C(=O)N(Cc4ccccc4)C(=O)[C@@H]3[C@](C)(C1=O)N2C(=O)c1ccccc1	.	.	-5.4%	.	.	.
O=C1NC(=S)S/C1=C\c1coc2ccc(O)cc2c1=O	9.0%	.	2.9%	13.9%	19µM*	10.5%
C/C(=N\NC(=O)c1ccccc1NC(=O)c1ccc(Cl)cc1)c1ccncc1	?	-59.7%	-12.1%	?	0.0269µM*	-23.2%
C=CCn1c(C)cc(C(=O)CSc2n[nH]c(N)n2)c1C	19.1%	?	-1.4%	23.8%	19µM*	14.6µM*
COc1ccc2c(C)c(CCC(=O)NCCc3ccc(OC)c(OC)c3)c(=O)oc2c1	.	-3.6%	.	.	4.6%	.
O=C(N/N=C/C(Cl)=C/c1ccc([N+](=O)[O-])cc1)C(=O)Nc1cccc(C(=O)O)c1	?	.	?	?	23.9µM*	?
COc1cc(OC)cc(-c2nc3n(n2)C(c2ccccc2)C(C(N)=O)=C(C)N3)c1 (stereo not drawn)	.	17.2%	.	.	6.2%	.
CCOC(=O)C1=C(C)NC(C)=C(C(=O)OCC)C1/C=C/c1ccccc1	-4.9%	11.9%	.	0.1%	4.9%	?
Cc1nn(-c2ccc(N3CCOCC3)nn2)c(C)c1CCC(=O)Nc1ccccc1	11.3%	.	-0.5%	13.3%	?	3.0%
O=C(Nc1ncccn1)c1ccc(C(F)(F)F)cc1	-5.5%	-1.1%	1.2%	0.0%	19µM*	2.6%
Cc1nc(SCc2nnc(-c3ccc(Cl)cc3)o2)c2c3c(sc2n1)CCC3	2.5%	3.1%	.	-2.7%	4.2%	-1.8%
CCCCN1C(=O)/C(=C2\SC(N3CCOCC3)=NC2=O)c2ccccc21	2µM*	.	?	2µM*	?	-2.2%
C[C@H]1OC(=O)CC[C@@H]2[C@]1(C)CCC1[C@@]2(C)CC[C@@]2(C)C3CC(C)(C)CC[C@]3(CO)CC[C@]12C (stereo partly drawn)	.	3.9%	.	.	.	.
Cc1cc(Cl)ccc1OCC(=O)NC1CCCC1	1.6%	-76.3%	1.5%	-0.9%	?	?
Cc1nn(-c2ccccc2)c(C)c1C(=O)OCC(=O)Nc1ccccc1F	2.24µM*	.	10µM*	3.98µM*	4.78µM*	?
CCCc1cc(=O)[nH]c2nnc(SCC(=O)NC3CCCCC3)n12	-1.7%	.	5.4%	-1.9%	3.3%	-4.8%
O=C(Nc1cc(Cl)ccc1Cl)c1cc(S(=O)(=O)N2CCc3ccccc3C2)ccc1F	.	.	.	.	0.1%	.
Cc1ccc2c(c1)c1cccc3c1n2CCN3CCC(N)=O	3.16µM*	20µM*	12.0%	3.16µM*	6.01µM*	5.01µM*
Cc1noc(NS(=O)(=O)c2ccc(NC(=O)c3nn(-c4ccccc4)ccc3=O)cc2)c1C	-1.1%	.	1.0%	-10.2%	-0.1%	-2.2%
CCOC(=O)c1cnc2ccc(OC)cc2c1NCCc1ccccc1	.	-53.6%	.	.	-9.0%	.
CC(Nc1nc(-c2ccc3c(c2)NC(=O)CO3)cs1)c1ccccc1 (stereo not drawn)	12.3%	-13.1%	-5.2%	21.0%	?	-8.1%
